Assay results taken from PubChem BioAssay (NCI).
About 79,000 compounds went through this panel and 15% of them were active in at least one assay; those are over-represented in the sample as a whole. No stated cut-off is given here; in the data, active means growth inhibition above about 70%; inactive means the rest.

Experiments:
[1] = NCI Yeast Anticancer Drug Screen. Data for the rad50 strain (AID 155);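 further: 0% = growth of vehicle-only cultures of the same strain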; conditions: S. cerevisiae rad50 strain growth inhibition; at 50.0 µM; active compounds read high
Summary of the method: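 DNA repair mutant yeast, compound exposure, growth read-out; inhibition is taken relative to vehicle.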

[2] = NCI Yeast Anticancer Drug Screen. Data for the mec2-1 strain (AID 157); conditions: S. cerevisiae mec2-1 strain, at 50.0 µM, active compounds read high
Summary of the method: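 Readout is yeast growth inhibition, normalised to vehicle-treated controls, in the mec2-1 strain exposed to compound.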

[3] = NCI Yeast Anticancer Drug Screen. Data for the sgs1 mgt1 strain (AID 161);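 further: 0% = growth of cultures given vehicle only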; conditions: S. cerevisiae sgs1 mgt1 strain, at 50.0 µM, active compounds read high
Summary of the method: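 Yeast cells carrying a defined DNA-repair defect were exposed to test compounds. Growth inhibition was measured relative to vehicle-treated controls.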

[4] = NCI Yeast Anticancer Drug Screen. Data for the cln2 rad14 strain (AID 165);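 further: 0% = growth equal to vehicle treated cultures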; conditions: S. cerevisiae cln2 rad14 strain, at 50.0 µM, active compounds read high
Summary of the method: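 Relative to vehicle controls, growth inhibition of compound-treated cln2 rad14 yeast was recorded.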

[5] = NCI Yeast Anticancer Drug Screen. Data for the bub3 strain (AID 167); conditions: S. cerevisiae bub3 mutant strain, at 50.0 µM, active compounds read high
Summary of the method: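 In this screen, a yeast mutant lacking normal mitotic checkpoint function is challenged with compound. Relative growth versus vehicle gives the inhibition value.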

[6] = NCI Yeast Anticancer Drug Screen. Data for the mlh1 rad18 strain (AID 175); conditions: S. cerevisiae mlh1 rad18 strain growth inhibition; at 50.0 µM; active compounds read high
Summary of the method: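 Test agents were incubated with a yeast strain of defined genotype (DNA damage repair defect). Inhibition of growth was derived by comparison with vehicle-exposed cultures.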

Measured: growth inhibition

C#CCC[N+](C)(C)C
inactive: [1] -0.75% | [2] -12.5% | [3] -5.2% | [4] 11.2% | [5] -7.45% | [6] 4.55%

Cc1c(Cl)c(=O)oc2cc(OCC(O)COC(C)C)ccc12 (configuration not stated)
inactive: [1] -23.7% | [2] -30.9% | [3] -36.3% | [4] -23.2% | [5] -13.3% | [6] -25.4%

CC1CCC(O)(C(C)(C(=O)O)c2ccccc2)CC1 (configuration not stated)
inactive: [1] -19.7% | [2] -16.8% | [3] -5.65% | [4] -35.6% | [5] -54.8% | [6] -8.45%

Cn1c(=O)c(Cl)c(N=[N+]=[N-])c2ccccc21
inactive: [1] 45.1% | [2] 37.4% | [3] 44% | [4] 51% | [5] 22% | [6] 30.2%

Cc1ccc(S(=O)(=O)OC2CCCCCC2c2ccccc2)cc1 (configuration not stated)
inactive: [1] 7.85% | [2] -5.1% | [3] 0.05% | [4] -42.5% | [5] -2.75% | [6] -3.55%

CCCCCCCCCCCCCCCCCC(=O)N/N=C\c1ccc(O)c(OC)c1
inactive: [1] -11.6% | [2] -13.6% | [3] -9.35% | [4] -56.8% | [5] -2.55% | [6] 6.5%

CN(C)Cc1ccccc1O
inactive: [1] 4.15% | [2] 17.6% | [3] -3.6% | [4] -17.6% | [5] 5.65% | [6] -51.5%

COC(=O)NC(CI)c1ccccc1 (configuration not stated)
inactive: [1] 14.7% | [2] -5.8% | [3] 7.55% | [4] 8.85% | [5] -6.35% | [6] 23.9%

CCOC(=O)c1cc2ccccc2oc1=O
inactive: [1] -15.2% | [2] 0.3% | [3] -8.75% | [4] 16.4% | [5] 9.25% | [6] 3.9%

COc1ccc(NC(=O)N2CC3CCN2CC3)cc1
inactive: [1] -7.95% | [2] -10.8% | [3] -12.2% | [4] -21.9% | [5] -12.7% | [6] -16.2%

COC(=O)C1=C(C(=O)OC)C2(CCCCCC2=O)OC1=O (configuration not stated)
inactive: [1] -0.65% | [2] 5.45% | [3] -12.8% | [4] 8.9% | [5] 3.85% | [6] -8.25%

N#Cc1cnc(SCC(=O)O)nc1N
inactive: [1] -27.2% | [2] -39.6% | [3] -15.5% | [4] 8.8% | [5] -36.2% | [6] -13.4%

C/C(N=NS(=O)(=O)c1c(C)cc(C)cc1C)=C1\C=CC=CN1O
inactive: [1] -26.4% | [2] -10.2% | [3] -8.25% | [4] -6.95% | [5] 4.15% | [6] -18.8%

CC(=O)Nc1cc2ccccc2c(Br)n1
inactive: [1] -14.9% | [2] 6.55% | [3] -4.65% | [4] -13.1% | [5] -9.95% | [6] -6.15%

Cc1cc(=O)n(-c2ccc([N+](=O)[O-])cc2)c(C)c1C(=O)O
inactive: [1] 3.25% | [2] -2.4% | [3] 4.85% | [4] -0.15% | [5] 7.9% | [6] -1.65%

CC(O)CN1c2ccccc2Sc2ccccc21 (configuration not stated)
inactive: [1] -17.4% | [2] -13.7% | [3] -13.2% | [4] -18.2% | [5] -13.8% | [6] 7.55%

Cc1[nH]c(=O)[nH]c(=O)c1C(=O)N(CCO)Cc1ccccc1
inactive: [1] -39.5% | [2] -21.4% | [3] -24.9% | [4] 7.7% | [5] 11.7% | [6] -15.9%

O=C(O)COc1c(Cl)cc(Cl)c2cccnc12
inactive: [1] 28.9% | [2] -3.85% | [3] -15.7% | [4] -16.9% | [5] -63.2% | [6] -4.45%

N#Cc1nc(C2CCC2)oc1N
inactive: [1] 2.3% | [2] 5.85% | [3] -15.3% | [4] 18.6% | [5] 1.55% | [6] -41.5%

Cc1ccc(S(=O)NOCc2ccccc2)cc1 (configuration not stated)
inactive: [1] 3.25% | [2] 16.4% | [3] 5.3% | [4] 11.4% | [5] 11.1% | [6] 51%

O=C(CNC(=O)c1ccccc1)NCS(=O)(=O)O
inactive: [1] 12.2% | [2] -3.6% | [3] 19% | [4] 14.7% | [5] 19.2% | [6] 11.3%

CCOC(C)C=O (configuration not stated)
inactive: [1] -3.85% | [2] 19.1% | [3] -21.4% | [4] -36% | [5] -7.6% | [6] -25.9%

CCOC(=O)c1[nH]c2cccc3c2c1CC[C@H](NC(=O)C(F)(F)F)C3=O
inactive: [1] -5.1% | [2] 9.3% | [3] 10.8% | [4] 18.2% | [5] 0.95% | [6] 8.3%

COc1cc2nc(Sc3c([N+](=O)[O-])ncn3C)[nH]c2cc1OC
inactive: [1] -41.6% | [2] -33.3% | [3] -30% | [4] -23% | [5] -43.5% | [6] -46%

COc1ccccc1NC(=O)CC(=O)n1nc(C)c(N=Nc2ccccc2C(=O)O)c1C
inactive: [1] -12.6% | [2] -25.3% | [3] -17.6% | [4] -14.9% | [5] -15.8% | [6] -9.5%

CCN(CC)C(=S)Oc1cc(C)nc(SCC(=O)c2ccc(Cl)cc2)n1
inactive: [1] 22.6% | [2] -18.8% | [3] 41.2% | [4] 29.2% | [5] 30.8% | [6] 28.4%

CC(Sc1nc2ccccc2c(=O)[nH]1)c1ccccc1 (configuration not stated)
inactive: [1] 3.1% | [2] -1.85% | [3] 3.3% | [4] -21.8% | [5] 7.3% | [6] -6.7%

O=S(=O)(c1ccccc1)N1CCCCC1
inactive: [1] -23.3% | [2] 5.05% | [3] 3.45% | [4] -33% | [5] 29.5% | [6] 25.6%

O=C(CCC(=O)C1Cc2ccccc2C1=O)Nc1cccc(C(F)(F)F)c1 (configuration not stated)
inactive: [1] -38.8% | [2] -42% | [3] -18.8% | [4] -1.5% | [5] -22.9% | [6] -30.7%

Nc1cc(Cl)c(F)cc1Cl
inactive: [1] -13.3% | [2] 0.25% | [3] -3.6% | [4] -28.8% | [5] 1.15% | [6] -14.2%

O=C(OCC1OC(n2cnc3c(Cl)ncnc32)C(OC(=O)c2ccccc2)C1OC(=O)c1ccccc1)c1ccccc1 (configuration not stated)
inactive: [1] -16.6% | [2] -21.2% | [3] -13.2% | [4] 5.6% | [5] -12.8% | [6] -13.3%

O=C(CN1CCN(c2ccccc2)CC1)n1nnc2ccccc21
inactive: [1] -9.4% | [2] -3.9% | [3] -3.6% | [4] -13.8% | [5] -31.5% | [6] -6%

O=C1C(Cl)=C(NCCCN2CCN(CCCNC3=C(Cl)C(=O)c4ccccc4C3=O)CC2)C(=O)c2ccccc21
inactive: [1] 44.5% | [2] 27.8% | [3] 33.1% | [4] 9.45% | [5] 6.35% | [6] 33.6%

CCC(C(N)C(=O)O)C(F)(F)F (configuration not stated)
inactive: [1] -19.4% | [2] -32.1% | [3] 1.4% | [4] 4.25% | [5] -22.1% | [6] -6.55%

CC(=O)OC(C)CCl (configuration not stated)
inactive: [1] -27.6% | [2] -48.1% | [3] -34% | [4] 2.6% | [5] -17.7% | [6] -14.2%

O=P(NC1CCCCC1)(NC1CCCCC1)c1ccccc1
inactive: [1] -10.9% | [2] 13.2% | [3] -5.1% | [4] 18.3% | [5] 13.6% | [6] 1.25%

C[N+](C)(N)CCC[N+](C)(C)N
inactive: [1] 12.4% | [2] 5.2% | [3] -3.3% | [4] -29.4% | [5] -52.6% | [6] -3.4%

Cc1cc(-c2cccc3ccccc23)c(C#N)c(=S)n1C1OC(CO)C(O)C(O)C1O (configuration not stated)
inactive: [1] 14.1% | [2] 4.4% | [3] 47.4% | [4] 9.5% | [5] 15.8% | [6] 33.6%

Nc1nc(-c2ccccc2)nc2[nH]ncc12
inactive: [1] -5.45% | [2] -3.5% | [3] -11.2% | [4] -10.2% | [5] 1.6% | [6] 5.75%

Nc1nc(Cl)nc(Nc2ccc(-c3cc4ccc(-c5ncc[nH]5)cc4[nH]3)cc2)n1
inactive: [1] 15.5% | [2] 45.5% | [3] 45.4% | [4] 31.7% | [5] -3.6% | [6] 62.6%

Nc1cccc(-c2nc3ccccc3[nH]2)c1
inactive: [1] -21.9% | [2] -26.4% | [3] -17.8% | [4] -9.2% | [5] -20.2% | [6] -14.6%

COc1ccc(N2C(=O)OC3(CCN(Cc4ccccc4)CC3)C2=O)cc1
inactive: [1] -1.55% | [2] 13.2% | [3] 7.7% | [4] 8.25% | [5] 8% | [6] 16.4%
